Data published in PubChem BioAssay (Tox21).
Results filed as inconclusive are left out. A call without a number means that no potency is given here. Some compounds were tested as several samples or in several runs, with calls that do not always agree. The source made the active and inactive calls. Unless noted, the call rests on the fitted dose curve.

How the values were obtained:
[1] = qHTS assay to identify small molecule agonists of the vitamin D receptor (VDR) signaling pathway - cell viability counter screen (AID 743224; active means well fitted curve in the direction sought with a large enough effect in the repeat runs; an effect the other way counts as inactive or inconclusive; further: series mostly up to about 63 µM; nearly all actives have a fitted effect of over 50% in size)
Outline: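 VDR-bla cells, 4 h after plating, exposed to compounds for 16 h at 37C; viability then read in the same wells as CellTiter-Glo luminescence after 30 min at room temperature, following the bla FRET read.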

[2] = qHTS assay to identify small molecule agonists of the NFkB signaling pathway (AID 1159509; active means well fitted curve in the direction sought with a large enough effect in the signal ratio in the repeat runs, not every such curve was filed as active; the % refers to the signal ratio; further: series mostly up to about 61 µM)
Outline: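 ME-180 NFkB-bla, 2,000 cells/well, overnight plating; cpd pinned in DMSO, 5 h 37 C; B/G FRET substrate 1.5 h RT; ex 405, em 460/530 nm.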

[3] = qHTS assay to identify small molecule agonists of the NFkB signaling pathway - cell viability counter screen (AID 1159515); further: series mostly up to about 61 µM; nearly all actives have a fitted effect of over 55% in size
Outline: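 NFkB-bla ME-180 cells, 2,000/well, plated overnight at 37 C; compound added for 5 hr at 37 C. Viability read in the same wells as the bla reporter, by CellTiter-Glo luminescence after 30 min at room temperature.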

[4] = qHTS assay to identify small molecule agonists of the endoplasmic reticulum stress response signaling pathway (AID 1159516; active means well fitted activation curve with a large enough effect in the signal ratio in the repeat runs, not every such curve was filed as active; the % refers to the signal ratio; further: potency means the concentration at half of the fitted maximal effect)
Outline: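 CellSensor ESRE-bla HeLa cells, 1,500 per well, plated overnight, then exposed to compounds for 5 hr at 37 C. Beta-lactamase reporter read with LiveBLAzer B/G FRET substrate after 2 hr at room temperature, 405 nm excitation, 460 and 530 nm emission.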

[5] = qHTS assay to identify small molecule agonists of the endoplasmic reticulum stress response signaling pathway - cell viability counter screen (AID 1159517);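 further: HeLa cells carrying an ER stress response element beta-lactamase reporter; series mostly up to about 61 µM; nearly all actives have a fitted effect of over 50% in size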
Outline: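 CellTiter-Glo was added to wells already read for beta-lactamase FRET, and luminescence was recorded 30 min later. Cells: ESRE-bla HeLa, 1,500 per well, compound exposure 5 hr at 37 C.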

[6] = qHTS assay to identify small molecule antagonists of the retinoid-related orphan receptor gamma (ROR-gamma) signaling pathway - cell viability counter screen (AID 1159520; active means well fitted curve in the direction sought with a large enough effect in the repeat runs; an effect the other way counts as inactive or inconclusive; further: nearly all actives have a fitted effect of over 50% in size)
Outline: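 Tet-on ROR gamma CHO cells (1,000/well) were plated 4 hr, given compounds in DMSO for 2 hr at 37 C, then induced with 1 uM final doxycycline for 16 hr. Viability was read as ATP by CellTiter-Glo luminescence after 30 min.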

[7] = target: Nuclear receptor ROR-gamma (Homo sapiens) (UniProt P51449); assay: qHTS assay to identify small molecule antagonists of the retinoid-related orphan receptor gamma (ROR-gamma) signaling pathway (AID 1159521; active means well fitted curve in the direction sought with a large enough effect in the repeat runs; an effect the other way counts as inactive or inconclusive; further: nearly all actives have a fitted effect of over 50% in size; further: potency means the concentration at half of the fitted maximal effect)
Outline: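 Test compounds were applied to Tet-on RORγ CHO cells 2 h ahead of doxycycline hyclate (1 uM final). Luciferase reporter activity was quantified by luminescence after 16 h at 37 C and 5% CO2.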

[8] = qHTS assay to identify small molecule agonists of the AP-1 signaling pathway - cell viability counter screen (AID 1159525); further: nearly all actives have a fitted effect of over 55% in size
Outline: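 ME-180 AP-1-bla, 2500 cells/well, Opti-MEM + 0.5% dialyzed FBS; overnight 37 °C; cpd 15-pt titration, 5 h 37 °C; CellTiter-Glo 30 min RT; luminescence read; normalised to TOAB and DMSO controls.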

[9] = qHTS assay to identify small molecule agonists of the AP-1 signaling pathway (AID 1159526)
[10] = qHTS assay to identify small molecule antagonists of the vitamin D receptor (VDR) signaling pathway - cell viability counter screen (AID 743225; active means well fitted curve in the direction sought with a large enough effect in the repeat runs; an effect the other way counts as inactive or inconclusive; further: nearly all actives have a fitted effect of over 50% in size)
Outline: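 Compounds were pinned onto VDR-bla HEK 293T cells together with 1-alpha,25-dihydroxyvitamin D3 at 3 nM final. After 16 h at 37C and 5% CO2 plus the reporter readout, cell viability was measured by CellTiter-Glo luminescence (30 min, room temperature).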

CC(C)(C)NC(=O)[C@H]1CC[C@H]2[C@@H]3CC[C@H]4NC(=O)C=C[C@]4(C)[C@H]3CC[C@]12C
Potency [1]: inactive
outcome [2]: inactive
Potency [3]: inactive
Potency [4]: inactive
Potency [5]: inactive
Potency [6]: inactive
Potency [7]: inactive
Potency [8]: inactive
outcome [9]: inactive

COC(C)COC(C)COC(C)CO (stereo not given)
Potency [1]: inactive
Potency [10]: inactive
outcome [2]: inactive
Potency [3]: inactive
Potency [4]: inactive
Potency [5]: inactive
Potency [6]: inactive
Potency [7]: inactive
Potency [8]: inactive
outcome [9]: inactive

Cc1c(OCC(F)(F)F)ccnc1CS(=O)c1nc2ccccc2[nH]1 (stereo not given)
Potency [1]: inactive
outcome [2]: inactive
Potency [3]: inactive
Potency [4]: inactive
Potency [5]: inactive
Potency [6]: inactive
Potency [7]: inactive
Potency [8]: inactive
outcome [9]: inactive

CCCCC(CC)COC(=O)c1ccc(N(C)C)cc1 (stereo not given)
Potency [1]: inactive
outcome [2]: inactive
Potency [3]: inactive
Potency [4]: inactive
Potency [5]: inactive
Potency [6]: inactive
Potency [7]: inactive
Potency [8]: inactive
outcome [9]: inactive

CCC(C)c1ccccc1O (stereo not given)
Potency [1]: inactive
Potency [10]: inactive
outcome [2]: inactive
Potency [3]: inactive
Potency [4]: inactive
Potency [5]: inactive
Potency [6]: inactive
Potency [7]: inactive
Potency [8]: inactive
outcome [9]: inactive

CCCCNS(=O)(=O)c1ccccc1
Potency [1]: inactive
outcome [2]: inactive
Potency [3]: inactive
Potency [4]: inactive
Potency [5]: inactive
Potency [6]: inactive
Potency [7]: inactive
Potency [8]: inactive
outcome [9]: inactive

C=CC(C)(CCC=C(C)C)OC(C)=O (stereo not given)
Potency [1]: inactive
outcome [2]: inactive
Potency [3]: inactive
Potency [4]: inactive
Potency [5]: inactive
Potency [6]: inactive
Potency [7]: inactive
Potency [8]: inactive
outcome [9]: inactive

c1ccncc1
Potency [1]: inactive
outcome [2]: inactive
Potency [3]: inactive
Potency [4]: inactive
Potency [5]: inactive
Potency [6]: inactive
Potency [7]: inactive
Potency [8]: inactive
outcome [9]: inactive

O=C(c1ccccc1)c1ccc(O)cc1O
Potency [1]: inactive
outcome [2]: inactive
Potency [3]: inactive
Potency [4]: inactive
Potency [5]: inactive
Potency [6]: inactive
Potency [7]: 55.5 µM (active) and inactive
Potency [8]: inactive
outcome [9]: inactive

CC(C)CC(C)(O)C#CC(C)(O)CC(C)C (stereo not given)
Potency [1]: inactive
outcome [2]: inactive
Potency [3]: inactive
Potency [4]: inactive
Potency [5]: inactive
Potency [6]: inactive
Potency [7]: inactive
Potency [8]: inactive
outcome [9]: inactive

c1ccc2c(c1)c1cccc3ccc4cccc2c4c31
Potency [1]: inactive
outcome [2]: inactive
Potency [3]: inactive
Potency [4]: 48.6 µM (active)
Potency [5]: inactive
Potency [6]: inactive
Potency [7]: inactive
Potency [8]: inactive
outcome [9]: inactive

O=C(/C=C/C=C/c1ccc2c(c1)OCO2)N1CCCCC1
Potency [1]: inactive
outcome [2]: inactive
Potency [3]: inactive
Potency [4]: inactive
Potency [5]: inactive
Potency [6]: inactive
Potency [7]: inactive
Potency [8]: inactive
outcome [9]: inactive

Cc1cccc(C(=O)O)c1
Potency [1]: inactive
outcome [2]: inactive
Potency [3]: inactive
Potency [4]: inactive
Potency [5]: inactive
Potency [6]: inactive
Potency [7]: inactive
Potency [8]: inactive
outcome [9]: inactive

CN(C)c1nc(N(C)C)nc(N(C)C)n1
Potency [1]: inactive
outcome [2]: inactive
Potency [3]: inactive
Potency [4]: inactive
Potency [5]: inactive
Potency [6]: inactive
Potency [7]: inactive
Potency [8]: inactive
outcome [9]: inactive

C=C(C)C(=O)OCCOC(=O)C(=C)C
Potency [1]: inactive
outcome [2]: inactive
Potency [3]: inactive
Potency [4]: inactive
Potency [5]: inactive
Potency [6]: inactive
Potency [7]: inactive
Potency [8]: inactive
outcome [9]: inactive

NNc1ccc(C(=O)O)cc1
Potency [1]: inactive
outcome [2]: inactive
Potency [3]: inactive
Potency [4]: inactive
Potency [5]: inactive
Potency [6]: inactive
Potency [7]: inactive
Potency [8]: inactive
outcome [9]: inactive

CN1C(C(=O)Nc2ccccn2)=C(O)c2ccccc2S1(=O)=O
Potency [1]: inactive
Potency [10]: inactive
outcome [2]: inactive
Potency [3]: inactive
Potency [4]: inactive
Potency [5]: inactive
Potency [6]: inactive
Potency [7]: inactive
Potency [8]: inactive
outcome [9]: inactive

CCCCCCCCCC(=O)OC
Potency [1]: inactive
outcome [2]: inactive
Potency [3]: inactive
Potency [4]: inactive
Potency [5]: inactive
Potency [6]: inactive
Potency [7]: inactive
Potency [8]: inactive
outcome [9]: inactive

Cc1ccc(C)c(O)c1C
Potency [1]: inactive
Potency [10]: inactive
outcome [2]: inactive
Potency [3]: inactive
Potency [4]: inactive
Potency [5]: inactive
Potency [6]: inactive
Potency [7]: inactive
Potency [8]: inactive
outcome [9]: inactive

CCC(C)OC(=O)c1ccc(O)cc1 (stereo not given)
Potency [1]: inactive
outcome [2]: inactive
Potency [3]: inactive
Potency [4]: inactive
Potency [5]: inactive
Potency [6]: inactive
Potency [7]: inactive
Potency [8]: inactive
outcome [9]: inactive

CC(=O)C1(C)CC2=C(CCCC2(C)C)CC1C (stereo not given)
Potency [1]: inactive
outcome [2]: inactive
Potency [3]: inactive
Potency [4]: inactive
Potency [5]: inactive
Potency [6]: inactive
Potency [7]: inactive
Potency [8]: inactive
outcome [9]: inactive

CCCCC(CC)COCC1CO1 (stereo not given)
Potency [1]: inactive
outcome [2]: inactive
Potency [3]: inactive
Potency [4]: inactive
Potency [5]: inactive
Potency [6]: inactive
Potency [7]: inactive
Potency [8]: inactive
outcome [9]: inactive

Clc1nc(Cl)c(Cl)c(Cl)c1Cl
Potency [1]: inactive
outcome [2]: inactive
Potency [3]: inactive
Potency [4]: inactive
Potency [5]: inactive
Potency [6]: inactive
Potency [7]: inactive
Potency [8]: inactive
outcome [9]: inactive

COC(=O)CCC(=O)OC
Potency [1]: inactive
outcome [2]: inactive
Potency [3]: inactive
Potency [4]: inactive
Potency [5]: inactive
Potency [6]: inactive
Potency [7]: inactive
Potency [8]: inactive
outcome [9]: inactive
